# Laboratory results from PMC8384837, “Expanding the binding specificity for RNA recognition by a PUF domain”.
# How the values were obtained:
# Assay in all cases: yeast three-hybrid, YBZ-1, SC-Leu-His + 0.5 mM 3-AT, 4 days
# Settings in all cases: tags: N-Gal4 AD-HA kept; label: inside an RPR1-promoter hybrid RNA with tandem MS2 sites; ssRNA
# [1] = molecular target: PUM1 PUF domain R1-GIR (Homo sapiens, UniProt Q14671 828-1176, S863G;R864I;Q867R)
# In short: (§1)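 Pumilio-1 PUF domain libraries, randomized (NNK) at the three base-contacting residues of each repeat, were co-expressed with matching RNA elements from a centromeric plasmid in strain YBZ-1 (LexA–MS2 coat fusion, HIS3 reporter). Transformants were plated on SC-Leu (input) and SC-Leu-His + 0.5 mM 3-AT (selection) for four days, and repeat regions were PCR-amplified and Illumina-sequenced. The interaction score is the log2 change in variant frequency from input to selection, with pseudocount 1 where absent.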
# [2] = molecular target: PUM1 PUF domain R8-VWP (Homo sapiens, UniProt Q14671 828-1176, N1122V;Y1123W;Q1126P)
# In short: as §1
# [3] = molecular target: PUM1 PUF domain R3-PWW (Homo sapiens, UniProt Q14671 828-1176, C935P;R936W;Q939W)
# In short: as §1
# [4] = molecular target: PUM1 PUF domain R5-RKS (Homo sapiens, UniProt Q14671 828-1176, C1007R;R1008K;Q1011S)
# In short: as §1
# [5] = molecular target: T1, PUM1 PUF domain R6-AFL (Homo sapiens, UniProt Q14671 828-1176, N1043A;Y1044F;Q1047L)
# T1 sequence: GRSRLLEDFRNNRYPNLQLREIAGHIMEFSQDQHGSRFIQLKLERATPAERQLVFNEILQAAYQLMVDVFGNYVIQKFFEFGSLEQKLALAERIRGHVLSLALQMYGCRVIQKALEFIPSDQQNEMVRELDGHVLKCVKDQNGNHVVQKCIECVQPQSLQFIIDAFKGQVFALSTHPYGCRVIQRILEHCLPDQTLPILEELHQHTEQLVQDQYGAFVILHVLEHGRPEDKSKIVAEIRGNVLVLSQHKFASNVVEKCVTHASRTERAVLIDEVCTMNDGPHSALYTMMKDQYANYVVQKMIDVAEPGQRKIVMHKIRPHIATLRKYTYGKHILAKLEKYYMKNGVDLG
# In short: as §1
# [6] = molecular target: PUM1 PUF domain R5-QMG (Homo sapiens, UniProt Q14671 828-1176, C1007Q;R1008M;Q1011G)
# In short: as §1
sequence,measurement,setting,value
GGCUAGAACUAGUGGAUCCCCCGGCGCCCGGCGGCUCGAGCCCGGGUAAGUGUAAAUCGUCUGCAUGCCGCCGGGCGCCAUGCCUGCAGGUCGACUCUAGAAAACAUG,binding signal,[1],4.44 log2 enrichment (interaction score)
GGCUAGAACUAGUGGAUCCCCCGGCGCCCGGCGGCUCGAGCCCGGGUAAGUGUAAAUUGUCUGCAUGCCGCCGGGCGCCAUGCCUGCAGGUCGACUCUAGAAAACAUG,binding signal,[1],3.23 log2 enrichment (interaction score)
GGCUAGAACUAGUGGAUCCCCCGGCGCCCGGCGGCUCGAGCCCGGGUAAGCGUAAAUAGUCUGCAUGCCGCCGGGCGCCAUGCCUGCAGGUCGACUCUAGAAAACAUG,binding signal,[2],3.01 log2 enrichment (interaction score)
GGCUAGAACUAGUGGAUCCCCCGGCGCCCGGCGGCUCGAGCCCGGGUAAGUGUAAAUAGUCUGCAUGCCGCCGGGCGCCAUGCCUGCAGGUCGACUCUAGAAAACAUG,binding signal,[2],1.71 log2 enrichment (interaction score)
same,binding signal,[3],2.43 log2 enrichment (interaction score)
same,binding signal,[4],0.56 log2 enrichment (interaction score)
GGCUAGAACUAGUGGAUCCCCCGGCGCCCGGCGGCUCGAGCCCGGGUAAGUGAAAAUAGUCUGCAUGCCGCCGGGCGCCAUGCCUGCAGGUCGACUCUAGAAAACAUG,binding signal,[5],4.25 log2 enrichment (interaction score)
GGCUAGAACUAGUGGAUCCCCCGGCGCCCGGCGGCUCGAGCCCGGGUAAGUGUGAAUAGUCUGCAUGCCGCCGGGCGCCAUGCCUGCAGGUCGACUCUAGAAAACAUG,binding signal,[6],2.26 log2 enrichment (interaction score)
GGCUAGAACUAGUGGAUCCCCCGGCGCCCGGCGGCUCGAGCCCGGGUAAGUGUCAAUAGUCUGCAUGCCGCCGGGCGCCAUGCCUGCAGGUCGACUCUAGAAAACAUG,binding signal,[4],3.2 log2 enrichment (interaction score)
